PubChem BioAssay

experiment: CREB reporter modulators without forskolin, primary screen, cell-based, PC12, CRE-LacZ reporter, unstimulated (AID 1145); conditions: no forskolin, luminescence, 4.5 h, higher = more signal, called active from +8 up or from −8 down

z-score, inactive:
COCCOC(=O)N1C(=O)[C@@]2(c3cc(C#Cc4ccc(OC)cc4)ccc31)[C@H](c1ccc(OCCO)cc1)N1[C@H](c3ccccc3)[C@H](c3ccccc3)OC(=O)[C@H]1[C@@H]2C(=O)N1CCN(c2ncccn2)CC1 0.0695
C[N+](C)(C)CCCCCCNC(=O)[C@@H]1C[C@@H]2C(=O)N[C@@H](Cc3ccccc3)C(=O)N2[C@@H]1c1cccc(OCCO)c1 -1.22
CCOC(=O)C1=C[C@@H](C(C)(C)C)N(S(=O)(=O)c2ccc(C)cc2)[C@H]1c1ccc(F)cc1 0.0423
COC(=O)c1c(CC[C@@H](CO)NC(=O)NCCn2cc(C3(O)CCCC3)nn2)oc(C(C)=O)c1C(=O)OC 0.978
NC(=O)N1C(=O)C2C(C1=O)C1C=C(c3ccc(CO)cc3)C2C(c2cccs2)N1Cc1cccc(OC(F)(F)F)c1 (stereo unspecified) 1.08
NC(=O)[C@@H]1[C@H]2C(=O)O[C@H](c3ccccc3)[C@H](c3ccccc3)N2[C@H](c2ccc(O)cc2)[C@@]12C(=O)Nc1ccccc12 -0.491
CC(C)N1C(=O)C[C@@](C(=O)NCC(F)(F)F)(c2ccc([N+](=O)[O-])cc2)[C@H]1c1ccc(CO)cc1 -0.761
COCCCNC(=O)[C@@]1(C)c2ccccc2C(=O)N(C(C)C)[C@H]1c1ccc(CO)cc1 0.234
C=C(/C(=C/C[C@H](OC(C)=O)c1ccccc1OCCO)c1cnc2ccccc2c1)C(C)C 4.98
C=CCNC(=O)[C@@H]1[C@H]2C(=O)O[C@H](c3ccccc3)[C@H](c3ccccc3)N2[C@H](c2ccc(O)cc2)[C@@]12C(=O)N(C(=O)OCCOC)c1ccc(C#CCNC(N)=O)cc12 0.35
O=C(OCc1ccccc1)C1=CCC2c3[nH]c4ccccc4c3C(=O)C1N2S(=O)(=O)c1ccccc1[N+](=O)[O-] (stereo unspecified) -0.0137
CC(C)=CCN[C@H](CO)c1ccccc1 -1.05
O=C(c1ccccc1)N1Cc2ccccc2C[C@@]2(COC(c3ccc(OCCCO)cc3)=N2)C1=O 2.72
COC(=O)[C@H](Cc1ccccc1)N1CC2=C[C@@H](C3CC3)n3c(=O)n(C)c(=O)n3[C@H]2[C@@H]1[C@@H](O)Cc1ccccc1 2.03
COc1ccc(C#Cc2ccc3c(c2)[C@]2(C(=O)N3)[C@H](C(=O)NC[C@H](O)c3ccccc3)[C@H]3C(=O)O[C@H](c4ccccc4)[C@H](c4ccccc4)N3[C@@H]2c2ccc(O)cc2)cc1 -0.141
CC(C)C(=C=CC[C@@H](O)c1ccc(OCCO)cc1)C[C@@H](O)COCc1ccccc1 6.97
CCCCCN1CC=CC23O[C@@H]4C=CCCOC(=O)C4[C@H]2C(=O)N(CCCCCO)[C@@H]3C1=O (stereo partly specified) -0.895
CN1C=C(C(=O)OCCS(C)(=O)=O)C(C(=O)OCCS(C)(=O)=O)=CC(c2ccc(CO)cc2)=CC1C1CC1 (stereo unspecified) -0.205
COc1cc(C(O)C2C=CC3C(=O)NC(=O)C3N2Nc2ccccn2)cc(OC)c1OC (stereo unspecified) 0.0467
CN(C)CCCC[C@@H]1NC(=O)[C@H]2C[C@@H](C(=O)NCCCCCCN)[C@@H](c3ccc(O)cc3)N2C1=O -0.256
Cc1ccc(S[C@]2(C(=O)NCCCN(C)C)CC(=O)N(Cc3cc(C(F)(F)F)cc(C(F)(F)F)c3)[C@@H]2c2ccc(CO)cc2)cc1 -0.152
CC1(C)[C@@H]2CC(C(O)C3C=CC4C(=O)N(c5ccccc5)C(=O)C4N3Nc3ccc([N+](=O)[O-])cc3)=C[C@H]1C2 (stereo partly specified) 0.323
O=C1c2ccccc2[C@](Cc2ccccc2I)(C(=O)NCC(F)(F)F)[C@H](c2ccc(CO)cc2)N1Cc1ccccc1Cl 0.506
C=C(COC)C(=O)CC[C@@H](OC(C)=O)c1ccc(CO)o1 0.363
COc1ccccc1CN1C(=O)c2ccccc2[C@@H](C(=O)NC2CC2)[C@@H]1c1ccc(CO)cc1 -0.709
COc1ccc(CCNC(=O)[C@@]2(Sc3ccc(C)cc3)CC(=O)N(C(C)C)[C@@H]2c2ccc(CO)cc2I)cc1 -0.295
CCC[C@@H]1C[C@@]1(CCC)[C@@H](NS(=O)(=O)c1cccc2cccnc12)c1ccc(Cl)cc1 -0.754
CCCC[C@@H]1C[C@H]1[C@@H](NC(=O)c1ccccc1)c1ccc(C(=O)OC)cc1 0.576
[N-]=[N+]=Nc1ccccc1[C@@H]1OC(c2ccc(OCCCO)cc2)=N[C@]1(CCS(=O)(=O)c1ccccc1)C(N)=O 0.218
COc1cc2c(cc1O)C(C1CC1)N(Cc1sc3ccccc3c1Cl)CC2 (stereo unspecified) -0.671
CO[C@H]1O[C@H](CO)[C@@H](OC(=O)Nc2ccccc2)[C@H](OC(=O)Nc2ccccc2)[C@@H]1OC(=O)Nc1ccccc1 0.101
COc1cccc(-c2cccc(=O)o2)c1 -0.228
C=CCN1C(=O)[C@@]2(CC=C)N=C(c3ccc(OCCCO)cc3)O[C@H]2c2ccccc21 1.13
COCCOC(=O)N1C(=O)[C@@]2(c3cc(C#CCC(C(=O)OC)C(=O)OC)ccc31)[C@H](C(=O)Nc1nc3ccccc3s1)[C@H]1C(=O)O[C@H](c3ccccc3)[C@H](c3ccccc3)N1[C@@H]2c1ccccc1OCCO -0.141
O=C1N[C@@H](Cc2ccccc2)C(=O)N2[C@@H]1C[C@@H](C(=O)O)[C@H]2c1cccc(OCCO)c1 0.692
C=CCOC(=O)[C@H]1[C@@H]2C(=O)O[C@@H](c3ccccc3)[C@@H](c3ccccc3)N2[C@@H](c2ccc(OCCOC(=O)[C@H]3C[C@H]4C(=O)N[C@@H](CCCCNC(C)=O)C(=O)N4[C@H]3c3ccc(O)cc3)cc2)[C@]12C(=O)Nc1ccc(I)cc12 5.04
